# In the library only some 6% were active in any assay of this set; here they are far more common.
# Tau FP inhib: inhibitors of human tau fibril formation; P10636; K18 P301L tau heparin fibrillization, Alexa594 FP, 6 h; Potency, µM (doses to about 57.7 µM), hits mostly inhibitors; actives 0.39% (n = 280,000); AID 1468; also: nearly all actives have a fitted effect of over 55% in size
#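 FP of Alexa 594-tau after heparin (20 uM) induction. Substrate: human K18 P301L, 15 uM unlabeled, 0.24 uM labeled. Buffer 100 mM sodium acetate pH 7. 6 hr, 37 C.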
# Tau fluor counter: counter-screen for tau fibril formation inhibitors | actives 0.93% (n = 280,000) | tau K18 P301L Alexa594 fluorescence, heparin fibrillization | Potency, µM (top dose mostly 57.7 µM) | AID 1463; also: nearly all actives have a fitted effect of over 55% in size
#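 Human K18 P301L tau (15 uM unlabeled plus 0.24 uM Alexa 594-labeled, final) in 100 mM sodium acetate pH 7 was mixed with compound and 20 uM heparin and incubated 6 hr at 37 C.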
# VDR inh: vitamin D3 receptor (human) inhibition. P11473. VDR-SRC2-3 peptide fluorescence polarization, 2 h. Potency, µM, hits mostly inhibitors. actives 0.93% (n = 400,000). AID 504847
#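 Signal is fluorescence polarization, reporting how far test compounds block the interaction of VDR with the SRC2-3 coregulator peptide after a 2 h room-temperature incubation.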
# PLK1 PBD inh: blocks phosphopeptide binding to human PLK1 polo-box domain; actives 2.8% (n = 360,000); AID 720504; Plk1 PBD binding of FITC phosphopeptide, fluorescence polarization; Potency, µM, actives largely listed as inhibitors; also: series mostly up to about 57 µM; nearly all actives have a fitted effect of over 65% in size
# Target sequence (P53350 whole entry, looked up, the tested form may be a part): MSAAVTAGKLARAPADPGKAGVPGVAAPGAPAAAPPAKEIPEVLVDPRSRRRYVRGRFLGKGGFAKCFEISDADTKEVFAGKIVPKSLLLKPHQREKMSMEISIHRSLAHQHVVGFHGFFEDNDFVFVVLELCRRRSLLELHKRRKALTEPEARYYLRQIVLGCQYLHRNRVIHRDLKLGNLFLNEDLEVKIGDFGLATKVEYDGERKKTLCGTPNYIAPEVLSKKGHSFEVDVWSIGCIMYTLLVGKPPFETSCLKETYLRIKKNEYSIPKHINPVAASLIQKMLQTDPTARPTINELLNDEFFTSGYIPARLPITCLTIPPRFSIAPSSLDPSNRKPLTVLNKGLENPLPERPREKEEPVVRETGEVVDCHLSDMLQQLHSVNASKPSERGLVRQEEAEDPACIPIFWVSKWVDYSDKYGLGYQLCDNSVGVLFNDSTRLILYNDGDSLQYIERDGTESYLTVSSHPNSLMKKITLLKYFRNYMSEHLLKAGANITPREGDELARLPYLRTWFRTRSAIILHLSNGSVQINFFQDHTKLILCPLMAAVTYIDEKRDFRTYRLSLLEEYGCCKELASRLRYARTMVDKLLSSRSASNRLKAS
# Tau ThT inhib: inhibitors of human tau fibril formation, thioflavin T binding; P10636; recombinant tau K18 P301L, heparin-induced fibrillization, ThT fluorescence; Potency, µM (highest dose often 57.4 µM), most hits filed as inhibitors; actives 2.1% (n = 270,000); also: nearly all actives have a fitted effect of over 55% in size
#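 Fibril formation assay: tau K18 P301L at 15 uM with trace Alexa 594 label, heparin inducer 20 uM, pH 7 sodium acetate buffer, 37 C for 6 hr; endpoint ThT signal.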
# Sfp inh: Sfp phosphopantetheinyl transferase inhibition | actives 3.5% (n = 310,000) | Potency, µM, most hits filed as inhibitors | Biochemical Sfp PPTase activity, qHTS | AID 1490 | Q9F4F7;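 also: the enzyme is Sfp with the accession as filed and its product quenches rhodamine fluorescence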
#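 Fluorescence-quenching assay with 15 nM Sfp, 5 uM rhodamine-CoA and 12.5 uM BHQ-2-labelled ybbR peptide in pH 7.6 Hepes/MgCl2 buffer. Enzyme was pre-incubated with compound for 15 min at room temperature. Rate was taken from the 30-min fluorescence change (525/598 nm).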
# A number is an active result; – = inactive; ? = inconclusive; · = no result given; [ ] = another dose, or the depositor's remark. Calls follow the shape of the dose curve; as a rule, active = well fitted curve in the direction sought with a large enough effect; inconclusive = small, poorly fitted or top-dose-only effect, or another doubt; inactive = no such curve, though single readings can be large; an effect the other way counts as inactive or inconclusive.
SMILES,Tau FP inhib,Tau fluor counter,VDR inh,PLK1 PBD inh,Tau ThT inhib,Sfp inh
Cc1nnc(N/N=C/c2cc([N+](=O)[O-])c(N3CCC(C)CC3)cc2N2CCC(C)CC2)n1N,–,?,–,–,18µM,?
CCOC(=O)c1c(C)oc2c1c(C(c1cccnc1)N1CCN(C)CC1)c(O)c1ccccc12 (centres undefined),–,–,·,·,?,–
COc1ccc(C2N(c3ccccc3)CCN2c2ccccc2)cc1O,–,14.1µM[quencher],–,–,?,–
CCN(C(=O)c1cc2cc(Br)cc(OC)c2oc1=O)c1ccccc1,–,–,–,·,?,·
CC(/C=C1\SC(=S)N(c2ccc(C(=O)O)cc2)C1=O)=C\c1ccccc1,–[0.0958 µM],–[0.0958 µM],89µM,24µM,·,–
Cc1ccc(OCCn2c(=S)[nH]c3ccccc32)c(C(C)C)c1,·,·,?,–,·,–
Cc1ccc(NS(=O)(=O)c2cc(Br)cnc2N)c(Cl)c1,·,·,–,–,·,–
CCCn1c2c(c(=N)c3c1CCC3)CCC2,–,–,–,–,–,–
CC(=O)Nc1cccc(-c2csc(NCc3ccccc3)n2)c1,–,?,–,–,?,39.8µM
CC1(C(=O)NS(=O)(=O)c2ccc(Cl)s2)CCN1C(=O)c1ccc(C2CCCCC2)cc1 (centres undefined),·,·,·,–,·,·
CC(/C=N/Nc1nc(C)cc(C)n1)=C\c1ccc(C(C)C)cc1,–,–,–,–,?,–
COCCCNC(=O)c1ccccc1C(F)(F)F,–,–,?,15µM,·,–
Cc1nn(-c2ccc(F)cc2)c(Cl)c1C(=O)NCC1CCCO1 (centres undefined),·,·,89µM,–,·,·
CCn1c(SCC(=O)Nc2oc(C)c3c(C)n[nH]c(=O)c23)nnc1-c1ccco1,·,·,·,–,·,·
CC(C)NC(=O)COc1ncnc2sccc12,–,–,–,–,–,–
O=C(NCc1ccco1)c1cnccn1,–,–,–,–,–,40µM
CCCS(=O)(=O)NC(=O)C1(C)CCN(C(=O)c2ccc(C(F)(F)F)nc2C)C1 (centres undefined),·,·,·,–,·,·
CCCc1cc(-c2nc(-c3ccc(Br)cc3)cs2)ccn1,–,–,–,–,?,?
COc1ccc(C2CC(O)(c3ccccc3)Oc3cc(OC)ccc32)cc1 (centres undefined),–,?,–,–,–,?
CC(=O)Nc1nc2n(n1)C(c1ccc(Cl)cc1)C=C(C)N2 (centres undefined),–,–,–,–,–,56.2µM
COc1ccccc1C1CCN(c2ccc(CO)cc2[N+](=O)[O-])CC1,–,?,–,–,14.1µM,–
CC1CCCC(C)N1C(=O)COC(=O)CNS(=O)(=O)c1ccc2ccccc2c1 (centres undefined),·,·,·,–,·,·
CCc1nnc(NC(=O)c2nc(S(C)(=O)=O)ncc2Cl)s1,–,–,–,·,?,·
O=C1c2cccc3c(O)ccc(c23)C(=O)N1Cc1ccco1,–,–,?,4.7µM,?,7.1µM
NS(=O)(=O)c1ccc(NC(=S)NC(=O)c2ccc3c(c2)OCO3)cc1,–,–,–,–,–,–
SMILES,Tau FP inhib,Tau fluor counter,VDR inh,PLK1 PBD inh,Tau ThT inhib,Sfp inh
CCCNC(=O)c1onc(CSc2ccc(Cl)cc2)c1C(=O)NC(C)C,·,·,–,?,·,·
Cn1cc([N+](=O)[O-])c(C(=O)Nc2ccc(-c3nc4ccccc4[nH]3)cc2)n1,–,–,–,–,?,–
COc1ccc(O[C@H]2C=C[C@@H](c3ccccc3)O[C@@H]2CO/N=C(\C)CCN2CCCc3nc(C)c(C)cc32)cc1,–[11.6 µM],–[11.6 µM],·,·,–[11.5 µM],–
CSc1ccccc1C(=O)Nc1ncn[nH]1,·,·,–,–,·,56µM
CCCCNC(=O)N1CCc2ccccc2C1,–,–,?,30µM,–,–
CN1C=CC=C/C1=C1\SC(=S)N(CC(=O)O)C1=O,–,–,–,–,?,45µM
Cn1c(=S)[nH]c(=O)c2ncc(=O)[nH]c21,–,–,–,–,–,70.8µM
COc1ccc(N(C)S(=O)(=O)c2cccc(C(=O)Nc3cccc(C(=O)NC4CC4)c3)c2)cc1,·,·,–,–,·,·
COc1cccc(-c2cc(C(=O)Nc3cc(C)n(Cc4ccc(Cl)cc4)n3)no2)c1,–,–,–,–,–,–
NC(=O)CSc1nc2c(oc3ccccc32)c(=O)n1-c1ccccc1F,–,–,–,·,–,·
COC(=O)c1ccc(NC(=O)CC2Nc3cc(C)c(C)cc3NC2=O)cc1 (centres undefined),–,?,–,·,?,·
O=C(Oc1ccccc1)n1c(=S)oc2ccccc21,–,–,–,21µM,–,–

# Compound activity deposited in PubChem by National Center for Advancing Translational Sciences (NCATS).
